Each sequence was assayed against HOXB6 (Homo sapiens, UniProt P17509 132-218, K202E) (assay: PBM; 200 nM protein, PBS). Details: dsDNA, one strand shown.
Chain of HOXB6 (Homo sapiens, UniProt P17509 132-218, K202E) (P17509 132-218 K202E): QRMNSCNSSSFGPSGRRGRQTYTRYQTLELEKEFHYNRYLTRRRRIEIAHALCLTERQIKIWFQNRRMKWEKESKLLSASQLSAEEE
In the case of TCCTAGGA, the binding signal is reported as 9.13 upbm affinity estimate (log intensity, higher = more binding, comparable within an allelic series).
GGGCCCCA was tested, and the binding signal was 8.9 upbm affinity estimate (log intensity, higher = more binding, comparable within an allelic series).
For TAGAATGA, the binding signal was 9.57 upbm affinity estimate (log intensity, higher = more binding, comparable within an allelic series).
With CCAGTCCC the binding signal was 9.1 upbm affinity estimate (log intensity, higher = more binding, comparable within an allelic series).
In the case of CGGTAGGC, the binding signal is reported as 9.06 upbm affinity estimate (log intensity, higher = more binding, comparable within an allelic series).
CTGCCTGC was tested, and the binding signal was 9.03 upbm affinity estimate (log intensity, higher = more binding, comparable within an allelic series).
With AAATGGTC the binding signal was 9.65 upbm affinity estimate (log intensity, higher = more binding, comparable within an allelic series).
In the case of CTGGTCCC, the binding signal is reported as 9.06 upbm affinity estimate (log intensity, higher = more binding, comparable within an allelic series).
CCGGAGCG was tested, and the binding signal was 9.07 upbm affinity estimate (log intensity, higher = more binding, comparable within an allelic series).
In the case of AAATCGAC, the binding signal is reported as 9.47 upbm affinity estimate (log intensity, higher = more binding, comparable within an allelic series).
AAGGGAGC was tested, and the binding signal was 9.01 upbm affinity estimate (log intensity, higher = more binding, comparable within an allelic series).
With GAGAGGGC the binding signal was 8.82 upbm affinity estimate (log intensity, higher = more binding, comparable within an allelic series).
With CCAGCGGA the binding signal was 9.05 upbm affinity estimate (log intensity, higher = more binding, comparable within an allelic series).
For CTCGGCTC, the binding signal was 9.06 upbm affinity estimate (log intensity, higher = more binding, comparable within an allelic series).
AATAGTTC was tested, and the binding signal was 9.51 upbm affinity estimate (log intensity, higher = more binding, comparable within an allelic series).
For AGCGAGGG, the binding signal was 9.04 upbm affinity estimate (log intensity, higher = more binding, comparable within an allelic series).
For GGCAGCAC, the binding signal was 9.12 upbm affinity estimate (log intensity, higher = more binding, comparable within an allelic series).
CCCTCCGA was tested, and the binding signal was 9.02 upbm affinity estimate (log intensity, higher = more binding, comparable within an allelic series).
AAGGGACC was tested, and the binding signal was 9.07 upbm affinity estimate (log intensity, higher = more binding, comparable within an allelic series).
CCCAGCTC was tested, and the binding signal was 9.08 upbm affinity estimate (log intensity, higher = more binding, comparable within an allelic series).
For GATGCCCC, the binding signal was 9.11 upbm affinity estimate (log intensity, higher = more binding, comparable within an allelic series).
In the case of CCAATTTC, the binding signal is reported as 9.48 upbm affinity estimate (log intensity, higher = more binding, comparable within an allelic series).
In the case of GGGTCCGA, the binding signal is reported as 9.03 upbm affinity estimate (log intensity, higher = more binding, comparable within an allelic series).
In the case of AATTTCGG, the binding signal is reported as 9.51 upbm affinity estimate (log intensity, higher = more binding, comparable within an allelic series).
For CCCCGGTC, the binding signal was 8.98 upbm affinity estimate (log intensity, higher = more binding, comparable within an allelic series).
CGGCGCGC was tested, and the binding signal was 9.13 upbm affinity estimate (log intensity, higher = more binding, comparable within an allelic series).
With GCGCTCCC the binding signal was 9.05 upbm affinity estimate (log intensity, higher = more binding, comparable within an allelic series).
With GGTATTAC the binding signal was 9.66 upbm affinity estimate (log intensity, higher = more binding, comparable within an allelic series).
In the case of TAATGGAA, the binding signal is reported as 9.72 upbm affinity estimate (log intensity, higher = more binding, comparable within an allelic series).
With CCACGGAC the binding signal was 9.01 upbm affinity estimate (log intensity, higher = more binding, comparable within an allelic series).
AGTCCTCC was tested, and the binding signal was 9.17 upbm affinity estimate (log intensity, higher = more binding, comparable within an allelic series).
For GCACGTGC, the binding signal was 9.35 upbm affinity estimate (log intensity, higher = more binding, comparable within an allelic series).
In the case of AGTTATTG, the binding signal is reported as 9.58 upbm affinity estimate (log intensity, higher = more binding, comparable within an allelic series).
With CTCCTCGC the binding signal was 9.02 upbm affinity estimate (log intensity, higher = more binding, comparable within an allelic series).
In the case of AAGCAGGC, the binding signal is reported as 9.08 upbm affinity estimate (log intensity, higher = more binding, comparable within an allelic series).
For AAGTACGA, the binding signal was 9.65 upbm affinity estimate (log intensity, higher = more binding, comparable within an allelic series).
For CAACATAA, the binding signal was 9.7 upbm affinity estimate (log intensity, higher = more binding, comparable within an allelic series).
For AATGGCTA, the binding signal was 9.56 upbm affinity estimate (log intensity, higher = more binding, comparable within an allelic series).
In the case of CTCCGAAG, the binding signal is reported as 9.06 upbm affinity estimate (log intensity, higher = more binding, comparable within an allelic series).
In the case of GCTGGCTA, the binding signal is reported as 9.09 upbm affinity estimate (log intensity, higher = more binding, comparable within an allelic series).

What follows are sequences tested against HOXB6 (Homo sapiens, UniProt P17509 132-218) (assay: PBM; 200 nM protein, PBS). Details: dsDNA, one strand shown.
Chain of HOXB6 (Homo sapiens, UniProt P17509 132-218) (P17509 132-218): as the sequence (P17509 132-218 K202E) above, with E71K counted along it
In the case of TCCTAGGA, the binding signal is reported as 9.16 upbm affinity estimate (log intensity, higher = more binding, comparable within an allelic series).
GGGCCCCA was tested, and the binding signal was 8.9 upbm affinity estimate (log intensity, higher = more binding, comparable within an allelic series).
In the case of TAGAATGA, the binding signal is reported as 10.3 upbm affinity estimate (log intensity, higher = more binding, comparable within an allelic series).
CCAGTCCC was tested, and the binding signal was 8.95 upbm affinity estimate (log intensity, higher = more binding, comparable within an allelic series).
For CGGTAGGC, the binding signal was 8.98 upbm affinity estimate (log intensity, higher = more binding, comparable within an allelic series).
In the case of CTGCCTGC, the binding signal is reported as 8.97 upbm affinity estimate (log intensity, higher = more binding, comparable within an allelic series).
AAATGGTC was tested, and the binding signal was 10.6 upbm affinity estimate (log intensity, higher = more binding, comparable within an allelic series).
For CTGGTCCC, the binding signal was 9.01 upbm affinity estimate (log intensity, higher = more binding, comparable within an allelic series).
CCGGAGCG was tested, and the binding signal was 9.17 upbm affinity estimate (log intensity, higher = more binding, comparable within an allelic series).
AAATCGAC was tested, and the binding signal was 10.1 upbm affinity estimate (log intensity, higher = more binding, comparable within an allelic series).
In the case of AAGGGAGC, the binding signal is reported as 8.99 upbm affinity estimate (log intensity, higher = more binding, comparable within an allelic series).
GAGAGGGC was tested, and the binding signal was 8.79 upbm affinity estimate (log intensity, higher = more binding, comparable within an allelic series).
With CCAGCGGA the binding signal was 8.93 upbm affinity estimate (log intensity, higher = more binding, comparable within an allelic series).
In the case of CTCGGCTC, the binding signal is reported as 8.95 upbm affinity estimate (log intensity, higher = more binding, comparable within an allelic series).
In the case of AATAGTTC, the binding signal is reported as 10.1 upbm affinity estimate (log intensity, higher = more binding, comparable within an allelic series).
For AGCGAGGG, the binding signal was 8.99 upbm affinity estimate (log intensity, higher = more binding, comparable within an allelic series).
For GGCAGCAC, the binding signal was 9.12 upbm affinity estimate (log intensity, higher = more binding, comparable within an allelic series).
CCCTCCGA was tested, and the binding signal was 8.91 upbm affinity estimate (log intensity, higher = more binding, comparable within an allelic series).
AAGGGACC was tested, and the binding signal was 8.97 upbm affinity estimate (log intensity, higher = more binding, comparable within an allelic series).
CCCAGCTC was tested, and the binding signal was 9.08 upbm affinity estimate (log intensity, higher = more binding, comparable within an allelic series).
With GATGCCCC the binding signal was 8.96 upbm affinity estimate (log intensity, higher = more binding, comparable within an allelic series).
With CCAATTTC the binding signal was 10.1 upbm affinity estimate (log intensity, higher = more binding, comparable within an allelic series).
GGGTCCGA was tested, and the binding signal was 9.07 upbm affinity estimate (log intensity, higher = more binding, comparable within an allelic series).
In the case of AATTTCGG, the binding signal is reported as 10.2 upbm affinity estimate (log intensity, higher = more binding, comparable within an allelic series).
In the case of CCCCGGTC, the binding signal is reported as 9.03 upbm affinity estimate (log intensity, higher = more binding, comparable within an allelic series).
With CGGCGCGC the binding signal was 9.19 upbm affinity estimate (log intensity, higher = more binding, comparable within an allelic series).
For GCGCTCCC, the binding signal was 8.94 upbm affinity estimate (log intensity, higher = more binding, comparable within an allelic series).
GGTATTAC was tested, and the binding signal was 10.2 upbm affinity estimate (log intensity, higher = more binding, comparable within an allelic series).
In the case of TAATGGAA, the binding signal is reported as 10.8 upbm affinity estimate (log intensity, higher = more binding, comparable within an allelic series).
CCACGGAC was tested, and the binding signal was 9.02 upbm affinity estimate (log intensity, higher = more binding, comparable within an allelic series).
AGTCCTCC was tested, and the binding signal was 9.06 upbm affinity estimate (log intensity, higher = more binding, comparable within an allelic series).
GCACGTGC was tested, and the binding signal was 9.36 upbm affinity estimate (log intensity, higher = more binding, comparable within an allelic series).
With AGTTATTG the binding signal was 10.6 upbm affinity estimate (log intensity, higher = more binding, comparable within an allelic series).
CTCCTCGC was tested, and the binding signal was 9.05 upbm affinity estimate (log intensity, higher = more binding, comparable within an allelic series).
With AAGCAGGC the binding signal was 9.05 upbm affinity estimate (log intensity, higher = more binding, comparable within an allelic series).
In the case of AAGTACGA, the binding signal is reported as 10.3 upbm affinity estimate (log intensity, higher = more binding, comparable within an allelic series).
With CAACATAA the binding signal was 10.4 upbm affinity estimate (log intensity, higher = more binding, comparable within an allelic series).
For AATGGCTA, the binding signal was 10.8 upbm affinity estimate (log intensity, higher = more binding, comparable within an allelic series).
With CTCCGAAG the binding signal was 9.02 upbm affinity estimate (log intensity, higher = more binding, comparable within an allelic series).
For GCTGGCTA, the binding signal was 9 upbm affinity estimate (log intensity, higher = more binding, comparable within an allelic series).

— publication PMC11006913
